Laboratory results reported in PubChem BioAssay (NCI).
“And” between values parts separate entries of the source, which are not always exact repeats. Equal values may be shown once. About 83,000 compounds went through this panel and 20% of them were active in at least one assay; those are over-represented in the sample as a whole.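 A percent growth of 40 corresponds to 60% growth inhibition; 0 means no net growth; -100 means all cells died. Active threshold: below 10.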 The source made the active and inactive calls.

Experiments:
Assay in all cases: NCI-60 one-dose screen, 48 h (100 = growth as untreated, 0 = no growth, -100 = all killed)
Conditions in all cases: 10 µM unless noted
[1] = system: NCI-H23 lung
[2] = system: NCI-H226 lung
[3] = system: NCI-H322M lung
[4] = system: HOP-62 NSCLC
[5] = system: NCI-H460 lung
[6] = system: HOP-92 NSCLC
[7] = system: NCI-H522 lung
[8] = system: 786-0 renal
[9] = system: COLO 205 colon
[10] = system: A549/ATCC NSCLC

Measured: growth

Cn1cnc([N+](=O)[O-])c1Sc1ncnc2nc[nH]c12
inactive: [1] 72.9% and 79.9% | [2] 51.2% and 72.4% | [3] 55.1% and 47.5% | [4] 37.2% and 20.8% | [5] 70.4% and 69% | [6] 60.7% and 61.4% | [7] 65.1% and 85.9% | [8] 36.2% | [9] 94.5% and 112%

O=CC(O)C(O)C(O)CO (centres undefined)
inactive: [1] 13.3% and 100% | [2] 93.9% and 101% | [3] 101% and 96.6% | [4] 114% and 97.6% | [5] 98.7% and 111% | [6] 119% | [7] 33.4% | [10] 102% | [8] 104% and 97.6% | [9] 97.7% and 106%

ClC/C=C/CSc1ncnc2nc[nH]c12
inactive: [1] 101% and 102% | [2] 98.9% and 123% | [3] 110% | [4] 91.9% and 108% | [5] 105% and 106% | [6] 104% | [7] 102% and 77.3% | [8] 106% and 102% | [9] 109% and 116%

COc1cc(Nc2nc3ccccc3nc2NS(=O)(=O)c2ccc(NC(=O)c3ccc(C)c(OC)c3)cc2)cc(OC)c1
70.8% (inactive) and 6.54% (active): [2]
49.3% (inactive) and -6.86% (active): [3]
active: [6] -26.5%
69.5% (inactive) and -19.2% (active): [8]
44.1% (inactive) and -1.64% (active): [4]
66% (inactive) and -11.6% (active): [9]
inactive: [1] 48.3% and 19.8% | [5] 44.4% and 10.5%
40.9% (inactive) and 2.82% (active): [7]

COc1ccc2c(=O)cc(-c3ccccc3)[nH]c2c1
35.3% (inactive) and -14.1% (active): [8]
active: [5] 6.58% and 4.24% | [7] -20% and -68.2% | [9] -19.6% and -7.06%
inactive: [1] 34.4% and 16.5% | [2] 57.3% and 23.8% | [3] 66.1% and 56.9% | [4] 30.1% and 21.2% | [6] 53.8% | [10] 22.6% and 13.9%

CCCCCCCCCCCCCCCc1cc(O)ccc1N
active: [7] -22.4% and -23.6%
inactive: [1] 90.5% and 89.6% | [2] 33.9% and 99.6% | [3] 102% and 84.1% | [4] 103% and 110% | [5] 109% and 102% | [6] 105% | [8] 77.6% and 21.1% | [9] 107% and 114%

CN1CCN(Cc2occc(=O)c2O)CCN(C)CCN(Cc2occc(=O)c2O)CC1
inactive: [1] 94.6% and 49.4% | [2] 94.7% and 70.5% | [3] 105% and 74.9% | [4] 97.1% and 58.9% | [6] 83.8% and 68.4% | [7] 104% and 45.8% | [8] 93.3% and 50% | [9] 102% and 29.7%
105% (inactive) and 6.42% (active): [5]

COc1cc2nc(N3CCC[C@@H](NC(=O)C4COc5ccccc5O4)C3)nc(N)c2cc1OC (some centres undefined)
inactive: [1] 99.6% and 99.7% | [2] 102% and 99.7% | [3] 96.1% and 102% | [4] 107% and 102% | [5] 105% and 107% | [6] 87% and 83% | [7] 96.4% and 93.9% | [8] 97.4% and 96.9% | [9] 108% and 107%
